This is a sample that favours compounds with a hit; in the whole collection about 3.7% have one here.
B2AR arrestin ag: beta-arrestin recruitment by human beta2-adrenergic receptor ligands | P07550 | Potency, µM (top dose mostly 46.1 µM), hits mostly activators | HTLA Tango cells, beta-arrestin recruitment, luciferase luminescence, 18 h | 44,000 tested, under 10 active
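Tango cells expressing recombinant beta2-AR and beta-arrestin were treated with compounds (up to 46 microM titration) in DMEM with 1% FBS for 18 hr at 37 degrees C. Beta-arrestin recruitment drove tTA-dependent luciferase, read by luminescence; curves were fitted and classed.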
HTT-AS promoter: activators of huntingtin-antisense promoter activity. 48,000 compounds, 0.24% hits. HEK293 HTT-AS promoter firefly luciferase reporter, 24 h; response scale: percent change from vehicle, -100% = no light. AID 1508624. Potency, µM (titrated, usually from 57.5 µM), usual class: activators; note: nearly all actives have a fitted effect of over 55% in size
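Quantitative HTS used concentration series of up to 57.5 uM final on HEK293 luciferase reporter cells, 24 h at 37 degrees C. Readout was Dual-Glo firefly luminescence.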
GPR32 ag: GPR32 (DRV1) agonism, beta-arrestin recruitment. O75388. CHO-K1 GPR32 beta-arrestin PathHunter luminescence, 90 min; zero percent set by DMSO-only wells. activation, % at 76.9 µM. 48,000 compounds, 2.5% hits;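 active = activation of at least 60% and not above a set upper limit, about 1 call in 100 departs from these limits; inconclusive = activation of 40% to 60%, or above that upper limit; inactive = activation under 40%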
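Engineered CHO-K1 line co-expressing GPR32-ProLink and EA-beta-arrestin. Compound treatment lasted 90 min at 37 °C. Luminescence was recorded after 1 h with substrate at ambient temperature, relative to DMSO basal wells.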
GALC G270D up: enhancers of human galactocerebrosidase G270D mutant activity in cells | 145M-Twi-hGALC-G270D cells (Twitcher mouse brain line with human GALC G270D), HMU-beta-Gal fluorescence, 48 h | 45,000 compounds, 0.1% hits | Potency, µM (doses to about 57.5 µM), usual class: activators | P54803; note: nearly all actives have a fitted effect of over 65% in size
Target sequence (P54803 whole entry G286D): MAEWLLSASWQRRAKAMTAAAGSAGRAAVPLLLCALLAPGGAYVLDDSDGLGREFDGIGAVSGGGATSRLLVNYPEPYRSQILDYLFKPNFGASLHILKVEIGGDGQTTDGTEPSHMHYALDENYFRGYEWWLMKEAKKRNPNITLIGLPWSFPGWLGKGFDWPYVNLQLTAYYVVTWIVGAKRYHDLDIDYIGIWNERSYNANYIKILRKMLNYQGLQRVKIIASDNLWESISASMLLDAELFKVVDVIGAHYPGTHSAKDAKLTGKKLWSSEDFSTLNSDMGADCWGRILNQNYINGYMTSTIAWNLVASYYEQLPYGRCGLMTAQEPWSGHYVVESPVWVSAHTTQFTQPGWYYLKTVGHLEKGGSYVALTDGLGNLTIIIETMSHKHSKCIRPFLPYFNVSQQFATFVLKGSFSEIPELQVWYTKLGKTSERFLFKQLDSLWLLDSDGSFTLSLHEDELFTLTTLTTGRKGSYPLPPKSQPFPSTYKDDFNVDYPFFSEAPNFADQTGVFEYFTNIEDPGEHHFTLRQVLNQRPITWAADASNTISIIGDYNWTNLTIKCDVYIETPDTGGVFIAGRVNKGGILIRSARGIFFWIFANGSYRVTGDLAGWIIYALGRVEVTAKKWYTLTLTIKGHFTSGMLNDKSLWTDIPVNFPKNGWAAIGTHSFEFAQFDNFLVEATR
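Live 145M-Twi cells (Twitcher mouse brain-derived, GALC-null) stably expressing human GALC-G270D, with a wild-type GALC line, were compound-treated. Residual GALC activity was then read as fluorescence from 0.1 mM final HMU-β-gal at pH 5.2; higher signal means activation.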
FH mod: Identification of activators of human fumarate hydratase by quantitative high-throughput screening; Fumarate hydratase, mitochondrial (Homo sapiens), P07954; FH coupled MDH/diaphorase resazurin fluorescence, 15 min; Potency, µM (highest dose often 79.9 µM), actives largely listed as inhibitors; 54,000 compounds, 0.22% hits; note: the screen sought activators but most active calls are inhibition curves; nearly all actives have a fitted effect of over 45% in size
HTT promoter inh: inhibits huntingtin promoter activity | 48,000 compounds, 0.93% hits | HEK293 HTT promoter firefly luciferase reporter, 24 h | Potency, µM (highest dose often 57.5 µM), usual class: inhibitors; note: nearly all actives have a fitted effect of over 50% in size
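Luminescence was read after Dual-Glo reagent and a 10 min room-temperature incubation. Values were normalized to vehicle (0% activity) and zero RLU (-100% activity). Reporter HEK293 cells had been exposed to compounds (up to 57.5 uM final) for 24 h.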
A number is an active result; . = inactive; ? = inconclusive; / = no result given; [ ] = dose if it differs, or a comment. Unless noted, calls come from the whole dose curve; as a rule, active = well fitted curve in the direction sought with a large enough effect; inconclusive = small, poorly fitted or top-dose-only effect, or another doubt; inactive = no such curve, though single readings can be large; an effect the other way counts as inactive or inconclusive.

SMILES	B2AR arrestin ag	HTT-AS promoter	GPR32 ag	GALC G270D up	FH mod	HTT promoter inh
C=CC(=O)N1CCN(C(=O)c2cc(-c3cc(Cl)ccc3Cl)c(Cl)cc2OC)CC1	/	/	/	/	.	/
Cc1oc(-c2ccc(Cl)cc2)nc1CN1CCCC(C(=O)NCc2ccccc2)C1 (stereo unspecified)	.	.	106	.	.	?
Cc1cccc(Oc2ccc3c(c2)Oc2ccccc2NC3=O)c1	.	.	95	.	.	.
Cc1ccc(NC(=O)C2CCC(CNS(=O)(=O)c3cccs3)CC2)cc1C (stereo unspecified)	.	.	.	.	.	.
CCc1ccc(C2=C(C)C(N3CCC(C(=O)NCc4ccccc4)CC3)=NS2(=O)=O)cc1	.	.	65	.	.	.
CCc1cccc(NS(=O)(=O)c2ccc3c(c2)CC(C)N3C(=O)C2CC2)c1 (stereo unspecified)	.	.	.	.	?	14µM
CC#CC(=O)N1CCC[C@H]1c1nc(-c2ccc(C(=O)Nc3ccccn3)cc2)c2c(N)nccn12	/	/	/	/	.	/
CNC(=O)Nc1ccc(OC)c(NC(=O)NC(=O)c2cc(F)c(F)cc2Cl)c1	/	/	/	/	.	/
CC1CCC2(NC1)OC1C(O)C3C4CCC5CC(O[C@@H]6O[C@H](CO)[C@@H](O)[C@H](O)[C@H]6O[C@@H]6O[C@@H](C)[C@H](O)[C@@H](O)[C@H]6O)CCC5(C)C4CCC3(C)C1C2C (stereo partly specified)	/	/	/	/	.	/
CN1CCC(c2c(O)cc(O)c3c(=O)cc(-c4ccccc4Cl)oc23)C(O)C1 (stereo unspecified)	/	/	/	/	.	/
O=c1cc(-c2ccccc2)oc2ccc(O)cc12	/	/	/	/	.	/
CC1(C)CC[C@]2(C(=O)O)[C@H](O)C[C@]3(C)C(=CCC4[C@@]5(C)CC[C@H](O[C@@H]6O[C@H](CO[C@@H]7OC[C@H](O)[C@H](O)[C@H]7O[C@@H]7OC[C@@H](O)[C@H](O)[C@H]7O)[C@@H](O)[C@H](O)[C@H]6O[C@@H]6O[C@H](CO)[C@@H](O)[C@H](O)[C@H]6O)C(C)(C)C5CC[C@]43C)[C@@H]2C1 (stereo partly specified)	/	/	/	/	.	/
CC1=C(C(=O)Nc2ccc(Cl)cc2)C(c2ccccc2C)n2ncc(C(=O)Nc3ccc(C)cc3)c2N1 (stereo unspecified)	.	.	.	.	?	?
Cc1ccc2oc(-c3ccc(Cl)cc3)c(O)c(=O)c2c1	.	2.5µM	.	.	.	.
COc1cc(-c2noc(C3CC(=O)N(c4cc(C)ccc4C)C3)n2)cc(OC)c1OC (stereo unspecified)	.	.	76	.	?	.
O=C(COc1ccc(F)cc1)NC1CC(=O)N(c2ccc3c(c2)OCCO3)C1 (stereo unspecified)	.	.	115	.	.	.
COc1ccc2nc(N(Cc3cccnc3)C(=O)c3ccc4c(c3)OCCO4)sc2c1	.	.	.	.	.	.
CC(=O)O[C@@H]1[C@@H](O)[C@H](O[C@@H]2[C@@H](O)[C@@H](O)[C@H](O[C@H]3[C@H](O[C@H]4[C@H](O[C@H]5CC[C@@]6(C)C(CC[C@]7(C)C6CC=C6[C@@H]8CC(C)(C)CC[C@]8(C(=O)O)CC[C@]67C)[C@]5(C)CO)O[C@H](CO)[C@@H](O)[C@@H]4O)OC[C@@H](O)[C@@H]3O)O[C@H]2C)OC[C@H]1O (stereo partly specified)	/	/	/	/	.	/
C=C1CCC2C(C)(CO[C@@H]3O[C@H](CO)[C@@H](O)[C@H](O)[C@H]3O)C(O)CCC2(C)C1C(=O)CC1=CCOC1=O (stereo partly specified)	/	/	/	/	.	/
Cc1ccc(NC(=O)CSc2c3c(nc4ccccc24)CCCC3)cc1F	.	.	65	.	.	.
CCOc1ccc(CNC(=O)CSc2cc(=O)n(CC)c3ccccc23)cc1	.	.	.	.	.	.
COc1c2c(c(C)c3c1C(=O)OC3)OC1(C)CC(O)C34OC(OC)(CC(O)C3(C)C1C2)OC4(C)C (stereo unspecified)	/	/	/	/	.	/
COC(=O)C[C@@H]1C(C(=O)O)=CO[C@@H](O[C@@H]2O[C@H](CO)[C@@H](O)[C@H](O)[C@H]2O)/C1=C\COC(=O)/C=C/c1ccc(O)c(OC)c1	/	/	/	/	.	/
O=C(Nc1ccc(F)c(Cl)c1)C1CCCN1S(=O)(=O)c1ccc(F)cc1 (stereo unspecified)	.	.	83.3	.	.	?
CCN1CCC(N(Cc2ccc3c(c2)OCO3)C(=O)Nc2cccc(C)c2C)CC1	.	.	.	.	?	.
SMILES	B2AR arrestin ag	HTT-AS promoter	GPR32 ag	GALC G270D up	FH mod	HTT promoter inh
C=C1C(O)CC2C(C(=O)O)=COC(O[C@@H]3O[C@H](COC(=O)/C=C/c4ccc(O)cc4)[C@@H](O)[C@H](O)[C@H]3O)C12 (stereo partly specified)	/	/	/	/	.	/
CCc1ccc(S(=O)(=O)Nc2ccc3c(c2)sc(=O)n3C)cc1	.	.	.	.	.	?
COc1cc(Cl)c(NS(=O)(=O)c2ccc3c(c2)CC(C)N3C(=O)C2CCC2)c(OC)c1 (stereo unspecified)	.	.	.	.	.	8.9µM
COc1ccc(-c2nnc(SCC(=O)Nc3ccc(C)c(C)c3)s2)cc1	.	.[11.5 µM]	115	.	.	.
OC1C=C2C3CN(Cc4cc5c(cc43)OCO5)C2CC1O (stereo unspecified)	/	/	/	/	.	/
COc1cc(N)c(Cl)cc1C(=O)NC1CCN(CCCOc2ccc(F)cc2)CC1OC (stereo unspecified)	/	.	64	.	.	.
COc1ccc(C(=O)NCC(c2cccs2)S(=O)(=O)c2ccc(F)c(C)c2)cc1 (stereo unspecified)	.	.	66	.	.	.
COc1ccc(S(=O)(=O)NCCc2csc(-c3ccc(F)cc3)n2)cc1	.	.	60.3	.	.	.
O=C(Cn1c(SCC(=O)Nc2ccc(F)cc2)nc2ccccc21)NCc1ccccc1Cl	.	.	70	.	.	.
O=C1OC2(c3ccccc31)c1cc(Br)c(O)c(Br)c1Oc1c2cc(Br)c(O)c1Br	/	.	68	.	?	.
CCCCOc1ccc(C(=O)Nc2onc3c2CCCC3)cc1	.	13µM	.	.	.	.
CC(=O)N1CCCc2ccc(NC(=O)c3ccc(OC(C)C)cc3)cc21	.	.	.	.	.	?
CCCc1cc(C)[nH]c(=O)c1CNC(=O)c1cc(-c2ccnc(N3CCN(C)CC3)c2)cc2c1cnn2C(C)C	/	/	/	/	.	/
CCOC(=O)c1noc2ncn(CC(=O)Nc3cccc(Cl)c3)c(=O)c12	.	.	.	.	.	.
COc1cc(CNCCSc2nnnn2C)cc(Cl)c1OCc1ccccc1	.	.	89	.	.	.
O=S(=O)(Nc1nc2n(n1)C(c1ccc(F)cc1)C=C(c1ccc(Cl)cc1)N2)c1ccccc1 (stereo unspecified)	.	.	95	.	.	.
Cc1ccc(CN2CCCn3nc(C(=O)NCCc4ccc(Cl)cc4)cc3C2=O)cc1	.	.	115	.	.	?
